25 compounds from PubChem BioAssay AID596 (National Center for Advancing Translational Sciences (NCATS), 2007) can be followed below.

Molecules are shown by their SMILES. Where “and” joins values, the source holds several entries; their conditions need not be identical. Equal values may be shown once. Among all 71,000 compounds or so, about 1,400 (2%) were called active. Entries that show only a call come without a potency. Roughly 3% stayed inconclusive and do not appear here. Calls follow the shape of the dose curve; as a rule, active = well fitted curve in the direction sought with a large enough effect; inconclusive = small, poorly fitted or top-dose-only effect; inactive = no such curve, though single readings can be large or run the other way. Many of the other results were omitted from the sample, so actives are more common in it than they were. A structure can be active in one record and inactive in another.
Potency is read from the fitted curve at half-maximal effect.

Chain of Microtubule-associated protein tau (Homo sapiens) (P10636 whole entry, looked up): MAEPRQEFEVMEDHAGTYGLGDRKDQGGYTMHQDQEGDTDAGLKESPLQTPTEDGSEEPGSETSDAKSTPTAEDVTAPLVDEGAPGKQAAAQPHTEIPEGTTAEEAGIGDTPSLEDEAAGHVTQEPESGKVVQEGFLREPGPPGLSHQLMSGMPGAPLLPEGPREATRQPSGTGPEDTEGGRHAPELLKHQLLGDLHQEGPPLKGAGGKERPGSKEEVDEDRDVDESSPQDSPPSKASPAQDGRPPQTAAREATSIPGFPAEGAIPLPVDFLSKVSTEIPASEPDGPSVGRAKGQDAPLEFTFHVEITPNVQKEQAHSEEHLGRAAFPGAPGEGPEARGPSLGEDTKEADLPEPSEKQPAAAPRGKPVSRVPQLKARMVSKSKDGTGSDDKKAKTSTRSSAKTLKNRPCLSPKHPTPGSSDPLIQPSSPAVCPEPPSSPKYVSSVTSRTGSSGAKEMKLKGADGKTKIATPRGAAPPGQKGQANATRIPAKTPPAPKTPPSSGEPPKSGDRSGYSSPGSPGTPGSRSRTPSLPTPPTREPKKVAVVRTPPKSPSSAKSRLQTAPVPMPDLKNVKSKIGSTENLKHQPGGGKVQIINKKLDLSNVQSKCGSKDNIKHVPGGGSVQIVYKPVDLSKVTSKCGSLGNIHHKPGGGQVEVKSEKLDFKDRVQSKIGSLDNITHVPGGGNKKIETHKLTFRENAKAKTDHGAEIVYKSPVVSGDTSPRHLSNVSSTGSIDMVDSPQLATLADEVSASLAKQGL

The test addresses Microtubule-associated protein tau (Homo sapiens) (UniProt P10636). Put plainly: qHTS Assay for Tau Filament Binding.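 Also: actives lower thioflavin S fluorescence by blocking filaments or displacing dye.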 The following applies: recombinant tau filaments, thioflavin S fluorescence, 15 h; series mostly up to 57.1 µM. From the text:
NIH Molecular Libraries Screening Centers Network [MLSCN]
NIH Chemical Genomics Center [NCGC]
Assay Provider: Jeffrey A. Kuret, Ohio State University
Tau monomers form filaments in vitro in the presence of anionic detergents or fatty acids. The dye Thioflavine S (ThS) binds to tau filaments and upon binding, increases in fluorescence several fold. Small molecules that displace ThS binding or prevent filament binding are identified by a reduction in ThS fluorescence. This assay used histidine-tagged, recombinant human tau protein containing the products of exons 2, 3, and 10 that was provided by Jeff Kuret, Ohio State University. To form filaments, 1 uM tau was incubated with 30 uM sodium octadecylsulfate (ODS) in reagent buffer (10 uM thioflavine S, 5 mM 1,4-dithioerythreitol (DTT), 100 mM sodium chloride, 10 mM HEPES pH 7.4) for 15 hrs at 37 C.
NCGC Assay Protocol Summary:
Assay Steps. Two uL/well of 2 uM tau in reagent buffer (10 uM thioflavine S, 5 mM DTT, 100 mM sodium chloride, 10 mM HEPES pH 7.4) was dispensed into solid black 1536-well plates. Twenty-three nL compound was transferred to the assay plate after which 2 uL/well of 60 uM ODS in reagent buffer was dispensed for a final assay volume of 4 uL /well. Following 15 hours of incubation at 37 C, fluorescence was detected by an Envision (Perkin Elmer) using 450/8 nm excitation and 510/23 nm emission.
Keywords: NIH Roadmap, MLSCN, MLI, MLSMR, qHTS, NCGC, Alzheimer's disease, Neurofibrillary lesions, tau, tubulin assembly, microtubule stability, cytoskeletal integrity, fibrillization, thioflavin dyes, Amyloidgenic
Background: qHTS replaces the single test concentration by a dilution series.
As to `Fc1ccc(C(OCCN2CCN(C/C=C\c3ccccc3)CC2)c2ccc(F)cc2)cc1`, the Potency is 12.6 µM (active).
With `Clc1ccccc1`, the Potency entry was “inactive”.
Turning to `c1ccc(N2CC[C@@]3(CCCNC3)C2)nc1`, the Potency result was “inactive”.
On the same count and under the same terms, with `ClCCBr` the entry was “inactive”.
As for `CC(C)(C)C(O)(CCc1ccc(Cl)cc1)Cn1cncn1` (stereo not given), the Potency entry was “inactive”.
In the case of `Clc1cccc(Cl)c1Cl`, the Potency result was “inactive”.
In the case of `CC(C)(Cc1c[nH]c2ccc(Cl)cc12)NCCOc1ccccc1OCC1CC1`, the Potency result was “inactive”.
Same read-out and setting: with `Nc1ccc(Cc2ccc(N)c(Cl)c2)cc1Cl` the entry was “inactive”; with `CCCCC#N`, “inactive”.
Take `CCNC[C@H](O)c1cccc(O)c1`: the Potency entry is “inactive”.
For `CC[C@@](O)(C(=O)O)c1cc2n(c(=O)c1CO)Cc1cc3ccccc3nc1-2`, the activity change, negative = inhibition was 6.4% [at 11.4 µM] (inactive).
On to `C=CC#N`, for which the Potency result is “inactive”.
As to `O=C1C2(Cl)C3(Cl)C4(Cl)C(Cl)(Cl)C5(Cl)C3(Cl)C1(Cl)C5(Cl)C24Cl` (stereo not given), the Potency result is “inactive and 15.8 µM (active)”.
In the case of `CC(=O)c1c(O)c(C)c(O)c(Cc2c(O)c3c(c(C(=O)/C=C\c4ccccc4)c2O)OC(C)(C)C=C3)c1O`, the Potency was 15.8 µM (active) and 25.1 µM (active).
As for `N#CCCCl`, the Potency entry is “inactive”.
Turning to `O=C(Nc1cccc(F)c1)N1CC[C@@]2(CCCN(C(=O)Oc3ccccc3)C2)C1`, the Potency result is “inactive”.
In the case of `Cc1cc(-c2ccc(N)c(C)c2)ccc1N`, the Potency result is “inactive”.
In the case of `c1ccc2c(c1)[I+]c1ccccc1-2`, the Potency entry is “inactive and 39.8 µM (active)”.
Consider `ClC(Cl)=C(Cl)C(Cl)=C(Cl)Cl`, for which the Potency entry is “inactive”.
On to `Nc1ccc([N+](=O)[O-])cc1`, for which the Potency result was “inactive”.
In the case of `CN1CCN(C(=O)O[C@@H]2c3nccnc3C(=O)N2c2ccc(Cl)cn2)CC1`, the Potency result was “inactive”.
Take `CC(C)CC(C)Nc1ccc(Nc2ccccc2)cc1` (stereo not given): the Potency is 15.8 µM (active).
On the same count and under the same terms, with `c1ccc(CN2CC[C@@]3(CCCNC3)C2)cc1` the entry was “inactive”.
For the compound `CC(Cl)Cl`, the Potency entry was “inactive”.
For `C[C@]12CC[C@H](O)C[C@@H]1CC[C@H]1[C@H]2CC[C@]2(C)C(=O)CC[C@@H]12`, the Potency result was “inactive”.
